Results on 6 molecules are retold here after PubChem BioAssay (NCATS).

SMILES strings stand for the structures. Records with an inconclusive call do not appear. Calls of active or inactive are those of the source. Unless noted, the call rests on the fitted dose curve; in most records, active means well fitted curve in the direction sought with a large enough effect; inconclusive means small, poorly fitted or top-dose-only effect, or another doubt; inactive means no such curve, though single readings can be large; an effect the other way counts as inactive or inconclusive.

In test [1] the target is Estrogen receptor (Homo sapiens) (UniProt P03372). Kind of test: qHTS assay for small molecule agonists of estrogen receptor alpha signaling (AID 588514; calls by dose curve;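 further: 0% = vehicle only and 100% = reference agonist; nearly all actives have a fitted effect of over 70% in size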). The procedure, abridged: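 ER-alpha-UAS-bla GripTite HEK 293 cells in medium with 2% charcoal/dextran-treated FBS were treated with compound titrations at 37 C for 18 hrs; beta-lactamase reporter read by CCF4 fluorescence after 2 hrs at RT.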
(In general: Quantitative high-throughput screening tests each substance at several concentrations.)

In test [2] the target is Glucocorticoid receptor (Homo sapiens) (UniProt P04150). Put plainly: qHTS assay for small molecule agonists of glucocorticoid receptor signaling (AID 588532; active means well fitted curve in the direction sought with a large enough effect in the signal ratio, with a control signal flat; the % refers to the signal ratio;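 further: 100% = dexamethasone at 0.1 µM and 0% = DMSO only wells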). The conditions noted are these: HeLa MMTV-bla, beta-lactamase ratio, agonist, 18 h; activation: stronger effect = higher value, percent of dexamethasone control, DMSO zero. The method, boiled down:
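Using MMTV-bla HeLa cells in medium with 1% stripped FBS and 25 mM HEPES, compounds were titrated and incubated overnight-length (18 h). Beta-lactamase cleavage of CCF4 was quantified by dual-emission fluorescence.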

Test [3] has the same target. Put plainly: qHTS assay for small molecule antagonists of glucocorticoid receptor signaling (AID 588533; active means well fitted inhibition curve with a large enough effect in the signal ratio, with a control signal flat, not every such curve was filed as active; the % refers to the signal ratio;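 further: cells stimulated with 2 nM dexamethasone as agonist; on the % scale 0 is the no-effect control and ±100 the full control effect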). The method, boiled down: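 Antagonist-mode qHTS: compound titrations added to GRE-bla HeLa cells, then dexamethasone 2 nM final; 18 h, 37 C. CCF4 FRET fluorescence normalized to dexamethasone and DMSO; IC50 from Hill fit.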
The target of test [4] is Thyroid hormone receptor beta (Homo sapiens) (UniProt P10828). Put plainly: qHTS assay for small molecule antagonists of thyroid hormone receptor beta signaling (AID 588547; active means well fitted inhibition curve with a large enough effect in the signal ratio, with a control signal flat, not every such curve was filed as active; the % refers to the signal ratio;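 further: cells stimulated with 0.4 nM T3 agonist during compound exposure; series mostly up to about 77 µM; on the % scale 0 is the no-effect control and ±100 the full control effect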). The note with it: TR-UAS-bla HEK293, beta-lactamase ratio, antagonist mode, 18 h. The procedure, abridged:
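Inhibition of T3-driven (0.4nM final) beta-lactamase reporter activity was measured over 0.59 nM to 92 uM compound after 18 h at 37 C. The cells were GripTite HEK293 TR-UAS-bla in charcoal/dextran-stripped serum, with CCF4 ratio read-out and IC50 from Hill fits.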

The nature of test [5]: qHTS assay for small molecule activators of the p53 signaling pathway (AID 651743; active means well fitted activation curve with a large enough effect in the signal ratio, not every such curve was filed as active; the % refers to the signal ratio; further: series mostly up to about 92 µM; % of control where 0% means no effect). The conditions noted are these: HCT-116 p53RE-bla, beta-lactamase FRET ratio, 16 h; activation: stronger effect = higher value. The method, boiled down:
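Screen for p53 pathway agonists uses stably transfected p53RE-bla HCT-116 cells, 4,000 per well, treated 16 h at 37 C with compounds in DMSO.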

Test [6] is described as follows: qHTS assay for environmental chemicals that activate the Aryl hydrocarbon Receptor (AhR) signaling pathway (AID 651777). Further: % of control where 0% means no effect; nearly all actives have a fitted effect of over 15% in size. The note with it: 1A2-DRE human hepatoma cells, luciferase, 24 h; activation: stronger effect = higher value. The method, boiled down:
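AhR activation is scored as a rise in luciferase from a stable DRE–CYP1A2 promoter construct in human hepatoma cells. Treatment lasts 24 hr at 37 C; detection uses One-Glo after 30 min at room temperature.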

The target of test [7] is Peroxisome proliferator-activated receptor alpha (Homo sapiens) (UniProt Q07869). Kind of test: qHTS assay for small molecule agonists of the peroxisome proliferator-activated receptor alpha (PPARalpha) signaling pathway (AID 651778). Further: % of control where 0% means no effect. The conditions noted are these: PathHunter PPARalpha complementation, chemiluminescence, 6 h; max response: stronger effect = higher value. The method, boiled down: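 Chemiluminescence from complemented enzyme reported PPARalpha activation in cells after 6 hr of compound treatment at 37 C. The detection reagent was incubated for 60 min at room temperature, and compounds were scored as agonists.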

Test [8] in a line: qHTS assay for small molecule agonists of the antioxidant response element (ARE) signaling pathway measured by Nrf2-dependant transcriptional activity - cell viability counter screen (AID 720653; active means well fitted curve in the direction sought with a large enough effect in the repeat runs; an effect the other way counts as inactive or inconclusive; further: on the % scale 0 is the no-effect control and ±100 the full control effect). The conditions noted are these: ARE-bla HepG2 viability, CellTiter-Glo ATP luminescence, 16 h; max response: stronger effect = lower value. The procedure, abridged: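 Cytotoxicity counter screen: intracellular ATP quantified by CellTiter-Glo luminescence in the same ARE-bla HepG2 plates, after 16 h compound exposure and a 2 h beta-lactamase substrate step.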

Test [9] is described as follows: qHTS assay for cell viability of HEK293 cells (AID 743288). Further: on the % scale 0 is the no-effect control and ±100 the full control effect; nearly all actives have a fitted effect of over 50% in size. The note with it: ATP luminescence (CellTiter-Glo), 18 h; max response: stronger effect = lower value. The procedure, abridged:
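Total intracellular ATP, measured with a luciferase-coupled reagent, indicates the number of viable HEK293 cells. Exposure to test chemicals lasts 18 h at 37 C in 1,536-well format at 2,000 cells/well.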

A short description of test [10]: qHTS assay for cell viability of the p53RE-bla HCT-116 cell line (AID 743292). Further: on the % scale 0 is the no-effect control and ±100 the full control effect; nearly all actives have a fitted effect of over 55% in size. The method, boiled down: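 Quantitative high-throughput format: compounds in DMSO were pinned onto p53RE-bla HCT-116 cells (4,000/well) and incubated 16 h at 37 C. Total intracellular ATP, read by CellTiter-Glo luminescence, reflects viable cell number.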
Test [11] deals with Peroxisome proliferator-activated receptor delta (Homo sapiens) (UniProt Q03181). Put plainly: qHTS assay for small molecule agonists of peroxisome proliferator-activated receptor delta signaling (AID 588534; calls by dose curve;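 further: 0% = DMSO basal wells and 100% = positive control agonist at 10 µM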). The procedure, abridged: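 Cell-based beta-lactamase reporter assay run in agonist mode: cells seeded and incubated 5 hrs at 37 C, compounds added and incubated 18 hrs at 37 C. CCF4 dye fluorescence read after 2 hrs at RT; EC50 and efficacy from Hill fits.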

In test [12] the target is Peroxisome proliferator-activated receptor gamma (Homo sapiens) (UniProt P37231). Kind of test: qHTS assay for small molecule agonists of peroxisome proliferator-activated receptor gamma signaling (AID 588536; active means well fitted curve in the direction sought with a large enough effect in the signal ratio, with a control signal flat, not every such curve was filed as active; the % refers to the signal ratio;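 further: 0% = DMSO basal wells and 100% = rosiglitazone at 2 µM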). The procedure, abridged:
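HEK293 UAS-bla reporter line, 1% charcoal/dextran FBS; titration, 16 h, 37 C; CCF4 loading 2 h RT; fluorescence 460/530 nm. Normalized to rosiglitazone 2 uM = 100%, DMSO = 0%.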

The target in test [13] is Thyroid hormone receptor beta (Homo sapiens) (UniProt P10828). Put plainly: qHTS assay for small molecule agonists of thyroid hormone receptor beta signaling (AID 588545; calls by dose curve;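 further: 0% = DMSO only and 100% = 10 nM T3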). The procedure, abridged:
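TR-UAS-bla GripTite HEK 293 cells (2500/well, medium with 2% charcoal/dextran FBS) were treated in agonist mode for 18 h at 37 C, titrated. Beta-lactamase was read by CCF4 ratio after 2 h; normalized to 10 nM T3 (100%) and DMSO, Hill-fitted for EC50 and efficacy.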

Test [14] concerns the target Nuclear receptor subfamily 1 group I member 2 (Rattus norvegicus) (UniProt Q9R1A7). Put plainly: qHTS assay for small molecule activators of the rat pregnane X receptor (rPXR) signaling pathway (AID 651751; call rule not given here; further: 0% is about no effect). The note with it: rPXR reporter cells, luciferase (One-Glo), 24 h.
Test [15] is described as follows: qHTS assay for small molecule antagonists of peroxisome proliferator-activated receptor delta signaling (AID 588535; active means well fitted inhibition curve with a large enough effect in the signal ratio, with a control signal flat, not every such curve was filed as active; the % refers to the signal ratio;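 on max response: cells co-treated with a PPAR-delta agonist as stimulator during compound exposure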). The note with it: HEK293T PPARd-UAS-bla, beta-lactamase FRET ratio, 18 h; 460 nm channel. The method, boiled down:
(§1)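 Cell-based beta-lactamase assay in antagonist mode: 4000 HEK293T PPAR-delta-UAS-bla cells per well, 5 hr preincubation then 18 hr compound incubation at 37 C. IC50 obtained by Hill equation fitting.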

Test [16] deals with Peroxisome proliferator-activated receptor delta (Homo sapiens) (UniProt Q03181). The description is as above. The method, boiled down: as §1
Test [17] has as its target Retinoic acid receptor RXR-alpha (Homo sapiens) (UniProt P19793). Put plainly: qHTS assay for small molecule agonists of retinoid X receptor alpha signaling (AID 588544; calls by dose curve;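 further: 0% = DMSO basal wells and 100% = reference agonist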).
The nature of test [18]: qHTS assay for small molecule antagonists of retinoid X receptor alpha signaling (AID 588546; active means well fitted inhibition curve with a large enough effect in the signal ratio, with a control signal flat, not every such curve was filed as active; the % refers to the signal ratio;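 further: cells stimulated with 9-cis-retinoic acid as agonist; on the % scale 0 is the no-effect control and ±100 the full control effect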). The conditions noted are these: HEK293T RXRa-UAS-bla, beta-lactamase ratio, antagonist mode; measured here: W530 green channel, cytotoxicity proxy. The procedure, abridged: (§2)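 Beta-lactamase reporter inhibition, read as CCF4 fluorescence ratio (ex 405, em 460/530 nm) after 2 h at RT. HEK293T UAS-bla cells, 2500/well, were stimulated with 9-cis-RA at 500 or 100 nM final alongside test compound for 18 h at 37 C.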

Test [19] addresses Retinoic acid receptor RXR-alpha (Homo sapiens) (UniProt P19793). The description is as above. The note with it: HEK293T RXRa-UAS-bla, beta-lactamase ratio, antagonist mode. The method, boiled down: as §2
Test [20] in a line: qHTS assay for small molecule agonists of the antioxidant response element (ARE) signaling pathway measured by Nrf2-dependant transcriptional activity (AID 720636; active means well fitted curve in the direction sought with a large enough effect in the repeat runs; an effect the other way counts as inactive or inconclusive;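 further: HepG2 cells with an ARE-driven luciferase reporter; % of control where 0% means no effect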). The procedure, abridged: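 First, ARE-luc HepG2 cells attached for 6 hr at 37 C in 1% dialyzed FBS medium. Next, compound or DMSO was added and incubated 16 hr. Finally, ONE-Glo reagent was added and luminescence measured after 30 min.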

Chain of Estrogen receptor (Homo sapiens) (P03372 whole entry, looked up): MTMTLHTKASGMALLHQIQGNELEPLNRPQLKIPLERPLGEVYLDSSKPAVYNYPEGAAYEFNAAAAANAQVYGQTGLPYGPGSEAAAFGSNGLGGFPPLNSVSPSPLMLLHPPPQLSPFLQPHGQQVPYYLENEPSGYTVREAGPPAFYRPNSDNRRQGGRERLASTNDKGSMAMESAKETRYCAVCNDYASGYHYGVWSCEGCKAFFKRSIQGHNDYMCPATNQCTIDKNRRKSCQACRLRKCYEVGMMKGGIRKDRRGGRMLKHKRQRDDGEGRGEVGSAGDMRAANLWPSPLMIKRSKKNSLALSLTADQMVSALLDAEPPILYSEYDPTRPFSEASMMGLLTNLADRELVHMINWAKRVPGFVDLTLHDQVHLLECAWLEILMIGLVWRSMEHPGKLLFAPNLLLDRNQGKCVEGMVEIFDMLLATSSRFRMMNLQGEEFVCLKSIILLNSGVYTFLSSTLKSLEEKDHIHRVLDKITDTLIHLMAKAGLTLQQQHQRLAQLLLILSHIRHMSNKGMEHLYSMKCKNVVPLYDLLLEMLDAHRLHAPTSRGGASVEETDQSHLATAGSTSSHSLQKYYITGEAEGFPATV
Chain of Thyroid hormone receptor beta (Homo sapiens) (P10828 whole entry, looked up): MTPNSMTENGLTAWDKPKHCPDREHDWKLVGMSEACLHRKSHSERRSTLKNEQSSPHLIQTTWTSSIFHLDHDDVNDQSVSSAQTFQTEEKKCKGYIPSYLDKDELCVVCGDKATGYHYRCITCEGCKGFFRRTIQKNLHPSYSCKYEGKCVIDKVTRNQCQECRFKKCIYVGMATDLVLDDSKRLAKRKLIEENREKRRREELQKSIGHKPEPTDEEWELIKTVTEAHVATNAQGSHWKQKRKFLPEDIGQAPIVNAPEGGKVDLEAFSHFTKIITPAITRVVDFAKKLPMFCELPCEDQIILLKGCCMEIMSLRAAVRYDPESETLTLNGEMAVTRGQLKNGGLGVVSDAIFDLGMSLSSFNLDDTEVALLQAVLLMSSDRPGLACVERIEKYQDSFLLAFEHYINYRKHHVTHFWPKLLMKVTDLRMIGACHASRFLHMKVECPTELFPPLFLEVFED
Chain of Retinoic acid receptor RXR-alpha (Homo sapiens) (P19793 whole entry, looked up): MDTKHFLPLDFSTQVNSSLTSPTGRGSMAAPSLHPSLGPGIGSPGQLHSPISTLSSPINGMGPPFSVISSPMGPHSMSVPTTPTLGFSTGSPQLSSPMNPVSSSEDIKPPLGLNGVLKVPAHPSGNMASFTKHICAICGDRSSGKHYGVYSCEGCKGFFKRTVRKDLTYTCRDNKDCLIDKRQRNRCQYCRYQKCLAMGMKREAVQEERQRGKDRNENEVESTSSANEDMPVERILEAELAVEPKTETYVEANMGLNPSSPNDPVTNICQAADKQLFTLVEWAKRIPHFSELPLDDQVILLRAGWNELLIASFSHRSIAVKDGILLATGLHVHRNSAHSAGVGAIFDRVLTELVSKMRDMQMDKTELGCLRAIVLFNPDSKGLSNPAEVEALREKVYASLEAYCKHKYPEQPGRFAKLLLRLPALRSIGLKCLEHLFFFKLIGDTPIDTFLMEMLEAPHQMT
Chain of Nuclear receptor subfamily 1 group I member 2 (Rattus norvegicus) (Q9R1A7 whole entry, looked up): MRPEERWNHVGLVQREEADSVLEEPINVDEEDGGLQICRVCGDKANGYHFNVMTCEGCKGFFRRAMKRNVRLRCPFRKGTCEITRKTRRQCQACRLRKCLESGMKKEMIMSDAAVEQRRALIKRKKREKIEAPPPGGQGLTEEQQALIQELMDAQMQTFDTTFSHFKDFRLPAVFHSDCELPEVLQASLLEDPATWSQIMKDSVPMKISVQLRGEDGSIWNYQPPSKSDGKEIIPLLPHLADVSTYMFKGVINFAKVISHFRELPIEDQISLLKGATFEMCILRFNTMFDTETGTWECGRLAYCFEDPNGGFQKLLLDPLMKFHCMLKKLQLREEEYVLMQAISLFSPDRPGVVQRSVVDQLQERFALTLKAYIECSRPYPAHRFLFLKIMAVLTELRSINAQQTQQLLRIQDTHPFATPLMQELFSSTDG
Chain of Peroxisome proliferator-activated receptor gamma (Homo sapiens) (P37231 whole entry, looked up): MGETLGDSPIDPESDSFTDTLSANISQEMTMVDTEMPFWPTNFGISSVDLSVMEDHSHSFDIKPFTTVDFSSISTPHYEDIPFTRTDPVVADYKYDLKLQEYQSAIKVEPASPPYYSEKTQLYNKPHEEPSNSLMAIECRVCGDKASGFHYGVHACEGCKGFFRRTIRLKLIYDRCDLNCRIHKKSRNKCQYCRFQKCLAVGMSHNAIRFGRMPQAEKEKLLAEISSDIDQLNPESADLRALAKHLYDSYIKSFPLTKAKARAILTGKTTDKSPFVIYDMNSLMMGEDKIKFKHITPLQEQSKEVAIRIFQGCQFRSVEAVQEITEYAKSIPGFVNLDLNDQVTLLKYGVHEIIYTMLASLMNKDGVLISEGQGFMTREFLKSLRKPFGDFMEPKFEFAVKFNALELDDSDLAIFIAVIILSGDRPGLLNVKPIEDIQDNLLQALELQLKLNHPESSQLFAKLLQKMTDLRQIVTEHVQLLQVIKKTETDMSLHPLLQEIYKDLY
Chain of Glucocorticoid receptor (Homo sapiens) (P04150 whole entry, looked up): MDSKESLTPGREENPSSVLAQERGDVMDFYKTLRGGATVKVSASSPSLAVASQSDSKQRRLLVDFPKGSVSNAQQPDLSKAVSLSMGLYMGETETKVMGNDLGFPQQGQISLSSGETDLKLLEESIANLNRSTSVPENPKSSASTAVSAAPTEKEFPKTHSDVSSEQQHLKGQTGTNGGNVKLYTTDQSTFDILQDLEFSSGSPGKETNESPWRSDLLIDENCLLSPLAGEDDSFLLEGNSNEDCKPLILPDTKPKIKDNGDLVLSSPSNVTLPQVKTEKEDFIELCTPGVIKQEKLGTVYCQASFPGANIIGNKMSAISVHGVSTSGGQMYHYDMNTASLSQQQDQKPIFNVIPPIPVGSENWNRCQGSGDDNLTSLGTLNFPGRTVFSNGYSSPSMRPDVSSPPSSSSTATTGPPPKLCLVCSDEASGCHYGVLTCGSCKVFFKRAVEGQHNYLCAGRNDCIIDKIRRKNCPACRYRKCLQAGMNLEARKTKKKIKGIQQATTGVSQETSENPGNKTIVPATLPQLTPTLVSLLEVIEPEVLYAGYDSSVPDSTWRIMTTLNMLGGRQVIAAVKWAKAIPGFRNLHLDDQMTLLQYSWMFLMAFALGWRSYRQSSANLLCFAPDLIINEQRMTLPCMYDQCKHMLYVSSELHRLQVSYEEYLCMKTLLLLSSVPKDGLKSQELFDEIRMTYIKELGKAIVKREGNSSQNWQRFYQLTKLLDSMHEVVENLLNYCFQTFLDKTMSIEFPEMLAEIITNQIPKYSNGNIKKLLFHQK
Chain of Peroxisome proliferator-activated receptor delta (Homo sapiens) (Q03181 whole entry, looked up): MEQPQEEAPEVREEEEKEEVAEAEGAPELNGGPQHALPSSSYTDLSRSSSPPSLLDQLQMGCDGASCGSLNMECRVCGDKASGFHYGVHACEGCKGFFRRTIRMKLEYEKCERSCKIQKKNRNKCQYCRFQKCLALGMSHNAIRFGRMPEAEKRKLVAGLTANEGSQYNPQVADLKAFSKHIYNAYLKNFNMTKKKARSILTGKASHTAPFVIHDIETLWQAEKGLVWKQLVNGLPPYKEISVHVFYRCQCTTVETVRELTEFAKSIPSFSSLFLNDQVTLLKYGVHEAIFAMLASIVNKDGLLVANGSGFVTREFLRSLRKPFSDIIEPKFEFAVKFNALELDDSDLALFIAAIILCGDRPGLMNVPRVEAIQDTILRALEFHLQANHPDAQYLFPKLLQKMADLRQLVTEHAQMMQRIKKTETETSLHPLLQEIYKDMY
Chain of Peroxisome proliferator-activated receptor alpha (Homo sapiens) (Q07869 whole entry, looked up): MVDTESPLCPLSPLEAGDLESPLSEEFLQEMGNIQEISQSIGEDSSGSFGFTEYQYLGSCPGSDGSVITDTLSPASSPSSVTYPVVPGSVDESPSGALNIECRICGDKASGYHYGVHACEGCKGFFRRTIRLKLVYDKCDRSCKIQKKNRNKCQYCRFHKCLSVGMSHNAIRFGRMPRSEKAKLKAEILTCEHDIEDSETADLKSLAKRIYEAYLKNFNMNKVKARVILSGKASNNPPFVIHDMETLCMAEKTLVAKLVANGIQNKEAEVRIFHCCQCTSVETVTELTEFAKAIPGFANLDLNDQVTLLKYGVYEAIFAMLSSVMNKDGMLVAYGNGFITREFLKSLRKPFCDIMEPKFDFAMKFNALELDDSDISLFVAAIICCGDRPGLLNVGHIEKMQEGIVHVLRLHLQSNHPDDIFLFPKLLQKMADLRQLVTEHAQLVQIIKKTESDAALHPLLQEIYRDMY

In the case of `O=C(O)C1(O)c2ccccc2-c2ccc(Cl)cc21` (centres undefined), the Potency result in test [1], in test [3] and in [10] was “inactive” each time. Moreover, the activation in test [2] was -12.8% (inactive); in test [5], 13.8% (inactive); in test [6], 9.46% (inactive). Moreover, in test [4], the activity change % (negative = inhibition) is -1.32% (inactive). The results for the max response in test [7], in [8] and in test [9] were 13.5% (inactive), -16.8% (inactive) and -18.3% (inactive), respectively.

For the molecule `O=C(Nc1ccccc1)Nc1ccnc(Cl)c1`, the Potency entry in test [1], in test [12], in [13] and in test [10] was “inactive” each time. Moreover, the results for the activation in test [2], in test [5] and in test [6] were -0.972% (inactive), 4.1% (inactive) and 11% (inactive), respectively. In addition, the outcome in test [11] was inactive. For the same molecule, the activity change % (negative = inhibition) in test [4] is 16% (inactive). The max response in [7] is -0.317% (inactive); in test [8] it was -3.22% (inactive); in test [14] it was 9.67% (inactive).

Regarding `CCCCOCCOC(C)=O`, the Potency entry in test [1], in [3], in test [16], in [12], in test [17] and in [13] was “inactive” throughout. Also, the Potency result in test [20] is “inactive”. The activation in [2] is -12.9% (inactive); in [5] it was 0.23% (inactive); in test [6], 0.977% (inactive). Further, the result in test [11] was inactive. The max response in [15] is -10.5%; in test [18], -13.5%; in [19], -8.99% (inactive); in test [7], 0.401% (inactive); in [8], -5.86% (inactive); in test [9] it was -2.95% (inactive). In addition, the max response in test [14] was 2.29% (inactive). In addition, the activity change % (negative = inhibition) in test [4] is -3.6% (inactive).

Consider `CC(C)C1(C)N=C(c2nc3ccccc3cc2C(=O)O)NC1=O` (centres undefined), for which the Potency entry in test [1], in test [3], in [17], in test [13], in test [20] and in [10] was “inactive” throughout. The values for the activation in test [2], in test [5] and in test [6] were 2.3% (inactive), 1.69% (inactive) and -0.47% (inactive), respectively. The call in test [11] was inactive. Also, the max response in test [18] was 6.33%; in test [19] it was 4.25% (inactive); in [7], 0.197% (inactive); in test [8] it was -2.59% (inactive); in [9], -6.66% (inactive); in test [14] it was -1.98% (inactive). In addition, in [4], the activity change % (negative = inhibition) was 9.94% (inactive).

As for `CCOP(=S)(OCC)SCSP(=S)(OCC)OCC`, the Potency result in [1], in [3], in test [16], in test [12], in [13] and in test [20] was “inactive” throughout. For the same molecule, the activation in test [2] was -1.05% (inactive); in [6], 3.33% (inactive). In test [11], the call was inactive. In addition, the max response in test [15] is 36.7%; in test [18] it was -10.3%; in test [7], -1.9% (inactive); in [8], -0.915% (inactive); in test [9], -18.3% (inactive).

For the molecule `CNC(=O)Oc1cccc(N=CN(C)C)c1`, the Potency result in test [1], in test [16], in test [12], in test [17], in [13] and in [20] was “inactive” throughout. Also, in test [11], the molecule was called inactive. Further, the max response in test [15] was 16.5%; in test [18], -11.7%; in [19] it was 10.6% (inactive); in test [7], 2.04% (inactive); in test [8], -21.4% (inactive); in [9], -9.91% (inactive). Also, the max response in test [14] was -4.82% (inactive). For the same molecule, the activity change % (negative = inhibition) in [4] is 4.27% (inactive). The activation in [5] is -4.39% (inactive); in [6], 0.739% (inactive).
